Among the data in PubChem BioAssay AID1578 (Sanford-Burnham Center for Chemical Genomics, 2009) are inhibition values, retold here.

About 3,000 (1%) of roughly 290,000 compounds were called active. Cut-off read from the data, not from the text of the source: active = inhibition mostly above about 36% (no sharp cut-off); inactive = mostly below about 34%. For the sample, actives were picked, then their nearest neighbours and some compounds at random.

The assay is described as follows: inhibition of NOD1-driven NF-kB reporter – cell-based, luminescence, uHTS, primary screen (AID 1578).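 Note: HEK-293T reporter cells stimulated with the NOD1 agonist gamma-tri-DAP.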 To be noted: NOD1-driven NF-kB luciferase reporter cells, at 4 µM, active compounds read high.
On to `[O-][n+]1c2c(c3c4non(O)c4ccc31)CCCC2`, for which the inhibition is 79.7% (active).
Next, `C[C@@H]1CC=C[C@H]2[C@H]1C(=O)N(Cc1ccccc1)[C@H]2c1ccc(-c2ccoc2)cc1F`: -2.6% (inactive); `CCOCCCNC(=O)NC(=O)CN1CCN(S(=O)(=O)c2ccc3c(c2)OCCO3)CC1`: -47% (inactive); `CCCCNC(=O)c1cc2c(=O)n(CC)c3ccccc3c2s1`: -5.9% (inactive).
Next, `Cc1cc(/C=C2\NC(=S)NC2=O)c(C)n1-c1cccnc1`: -14.7% (inactive); `Cc1cc(-c2onc3ccc(Cl)cc23)ccc1O`: 52.9% (active).
The value for `CN1CCN(CCCNC(=O)Cn2nc(-c3ccccc3)ccc2=O)CC1` was -20.1% (inactive); that for `COc1ccc(/C(O)=C2/C(=O)C(=O)N(c3ccccn3)C2c2ccc(C(C)C)cc2)cc1` (stereo unspecified) was -7.2% (inactive).
Consider `COc1cc(/C=C(\C#N)c2nc3ccccc3[nH]2)cc(OC)c1O`, for which the inhibition is 6.4% (inactive).
Next, `CCC(C)NC(=O)C(Cc1ccccc1)n1cccc1` (stereo unspecified): -8% (inactive).
Next, `Cc1ccc2c(c1)N(S(=O)(=O)c1cc(-c3onc(C)c3C)ccc1C)CCO2`: 29.7% (inactive); `COc1ccc(OC)c(NC(=O)c2nnn(Cc3ccccc3C)c2N)c1`: -33.8% (inactive).
Next, `CCOC(=O)Cn1cc(/C=N/NC(=O)c2cc3ccccc3o2)c2ccccc21`: 35.8% (active).
As to `Cc1cc(OCC(=O)NCCN2CCOCC2)cc(C)c1Br`, the inhibition was -62.5% (inactive).
Next, `COC(=O)c1ccc(C23CC4(C2)[C@H](CN(Cc2ccc(-c5ccccc5)cc2)[C@@H]4c2ccccc2)C3c2ccc(Cl)nc2)cc1` (stereo partly specified): -11.8% (inactive); `Nc1nc(SCC(=O)N2CCCCC2)[nH]c(=O)c1NC(=O)c1cccs1`: -15.7% (inactive).
The value for `O=C(CSc1nnc(C2CC2)n1CC1CCCO1)Nc1ccccc1Cl` (stereo unspecified) was -9% (inactive).
Regarding `COc1cccc(CNC(C)(C)CO)c1OCc1ccc(Cl)cc1`, the inhibition is -33% (inactive).
The value for `O=C1c2cccc3cc([N+](=O)[O-])cc(c23)C(=O)N1/N=C/c1ccc(O)cc1O` was 8.5% (inactive); that for `c1ccc(-n2ncc3c(N4CCCCC4)ncnc32)cc1` was 61.4% (active).
Next, `CC(c1ccco1)N(C(=O)C12CC3CC(CC(C)(C3)C1)C2)c1ccccn1` (stereo unspecified): 31.7% (active).
For the compound `Cn1ncc(Cl)c1C(=O)N/N=C/c1cccc(OC2CSC2)c1`, the inhibition was -1.4% (inactive).
The value for `Cc1cc(C)c2cc(CN(CCO)Cc3nnnn3Cc3ccccc3)c(=O)[nH]c2c1` was -12.5% (inactive); that for `O=C(CCCCCn1c(=S)[nH]c2ccc(N3CCOCC3)cc2c1=O)NCc1ccccc1` was 2.3% (inactive); that for `Nc1nonc1-n1nnc(C(=O)N/N=C/c2ccccc2)c1CN1CCc2ccccc21` was -21.6% (inactive).
Next, `CC(O)[C@H]1CNC(=O)C(=O)N1CCCCC1CCCCC1` (stereo partly specified): -9.4% (inactive); `COc1ccc(OC)c2c1C(=O)C(Cl)=C(Cl)C2=O`: 93.8% (active); `Cc1nc(SCC(=O)N2CCCc3ccccc32)c2oc3ccccc3c2n1`: -0.3% (inactive).
In the case of `CN1c2ccsc2/C(=N/Nc2ccccc2)CS1(=O)=O`, the inhibition was -41.3% (inactive).
For `O=C(NNC1=C(C(=O)C(F)(F)F)CCC1)c1cccc(Cl)c1`, the inhibition is 83% (active).
Next, `COCc1[nH]nc2c1C(c1cccc(OC)c1)C(C#N)=C(N)O2` (stereo unspecified): 4.9% (inactive); `Cc1cc(=O)oc2c(C)c(OCC(=O)N3CC[C@@]4(O)CCCC[C@H]4C3)ccc12`: -30.1% (inactive); `CCOC(=O)Cc1cnc(NC(=O)CSc2nc(C)c(CC)c(=O)[nH]2)s1`: -29.1% (inactive).
The value for `COc1cccc2[nH]c3c(N4CCN(Cc5ccc6c(c5)OCO6)CC4)ncnc3c12` was 60.8% (inactive).
Next, `CCc1nc(NCc2ccc3c(c2)OCO3)c2oc3ccccc3c2n1`: 23.2% (inactive); `CCOC(=O)C1(CCc2ccccc2)CCN(C(=O)CCn2cnnn2)CC1`: -48% (inactive); `O=C(NCc1ccccc1)C1=C[C@@H](C2CC2)C[C@@H](OCCCCO)O1`: -27.5% (inactive).
As for `Cc1cccc(N2CCCn3c2nc2c3c(=O)n(CCN3CCOCC3)c(=O)n2C)c1`, the inhibition was 17.7% (inactive).
For the compound `O=C1Cc2ccccc2C(=O)N1c1ccc(F)cc1Cl`, the inhibition is -16.4% (inactive).
`Cc1cccc(NC(=S)N=Nc2c(O)[nH]c3ccccc23)c1`: the inhibition is -18.3% (inactive).
Next, `O=C(Cn1nnc(-c2ccc3c(c2)OCO3)n1)NCc1ccccc1`: 4.7% (inactive).
Next, `COc1ccc(N2CCN(C(=O)c3oc4ccccc4c3NC(=O)Cc3cccc(OC)c3)CC2)cc1`: -28.1% (inactive); `Cc1occc1C(=O)Nc1ccc2ccccc2c1`: -121% (inactive).
Next, `CCOc1ncccc1C(=O)Nc1cc(S(=O)(=O)N2CCOCC2)ccc1N1CCCC1`: 0.1% (inactive); `O=C(C1=C[C@@H](c2csc3ccccc23)C[C@@H](OCCCCO)O1)N1CCN(Cc2ccc3c(c2)OCO3)CC1`: -7.2% (inactive); `CCOC(=O)Cc1csc(SC(C)C(=O)NCC(=O)Nc2ccc(F)c(F)c2F)n1` (stereo unspecified): -36.3% (inactive).
As for `CCCn1c(SCC(=O)Nc2nonc2C)nnc1-c1ccoc1C`, the inhibition is -22.4% (inactive).
`COc1ccc(-c2csc(Nc3ccc(O)cc3)n2)cc1`: the inhibition was 56.7% (active).
The value for `COc1ccc(/C=N/NC(=O)C2C3CCCCC32C)cc1OC` (stereo unspecified) was 47.1% (active); that for `N#Cc1nc(Cc2ccccc2)oc1NCc1ccccc1` was -5.9% (inactive); that for `O=C(NCc1ccccc1)c1ccc2nccnc2c1` was 2% (inactive).
The value for `CC(C)(C)OC(=O)NC(Cc1ccccc1)C(=O)N1CCC(C(=O)NCC(=O)Nc2ccc(F)cc2)CC1` (stereo unspecified) was -18% (inactive); that for `O=C(Cc1c[nH]c2ccccc12)Nc1ccc(N2CCOCC2)cc1` was -30.3% (inactive); that for `CCOc1ccc2c(c1)OC(c1ccc(OC)cc1)(C(F)(F)F)NC2=O` (stereo unspecified) was -30.6% (inactive).
Next, `Cc1cc(C)c2c(N)c(C(=O)c3ccccc3Cl)sc2n1`: 0.3% (inactive); `Cc1ccc(Cn2c(S(=O)(=O)O)nc3ccccc32)cc1`: -25.7% (inactive); `Cc1ccc(NC(=O)c2ccoc2C)cc1C`: 112% (active).
Turning to `Cc1[nH]n(-c2cccc(Cl)c2)c(=O)c1-c1ccccc1`, the inhibition is -18% (inactive).
The value for `C=CCNC(=O)c1oc2ccc(S(=O)(=O)N3CCC4(CC3)OCCO4)cc2c1C` was -20.9% (inactive); that for `Cc1cc(=O)[nH]c(N/N=C/c2ccc(-c3ccc(F)cc3)o2)n1` was -56.3% (inactive).
Turning to `O=c1c2[nH]c3ccc(F)cc3c2ncn1CCC1=CCCCC1`, the inhibition is -0.7% (inactive).

One may read the inhibition as the relative decrease from the control value, in per cent.
